MIN6 prolif: inducers of MIN6 beta-cell proliferation, primary screen, ATP luminescence, uHTS | MIN6 cells proliferation, ATPlite luminescence, 48 h; cells starved in 0.2% serum; 100% = growth in 10% serum | hit rate 0.29% among 330,000 | proliferation, % at 10 µM;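 active means compounds whose signal lies at least 3.5 SD above the mean of all wells on their plate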;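 further: 0% = DMSO-treated cells in low-serum medium and 100% = 10% serum control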
V-ATPase pHluor: regulators of yeast V-ATPase proton pumping, primary screen, pHLuorin cytosolic pH fluorescence; S. cerevisiae; response, % at 10 µM; hit rate 0.37% among 350,000; AID 504577, 2011; in the data active means response mostly above about 7.3%, no sharp cut-off; inactive means mostly below about 5.4%; further: actives read high
Rtt109 HAT inh: inhibitors of C. albicans Rtt109/Vps75 HAT, primary screen, biochemical, ThioGlo CoA-SH fluorescence, plate reader. purified Rtt109/Vps75, 4 h. inhibition, % at 34.9 µM. hit rate 0.16% among 330,000;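 active means inhibition of at least 50% in every replicate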
Target sequence (Q5AAJ8 whole entry, looked up): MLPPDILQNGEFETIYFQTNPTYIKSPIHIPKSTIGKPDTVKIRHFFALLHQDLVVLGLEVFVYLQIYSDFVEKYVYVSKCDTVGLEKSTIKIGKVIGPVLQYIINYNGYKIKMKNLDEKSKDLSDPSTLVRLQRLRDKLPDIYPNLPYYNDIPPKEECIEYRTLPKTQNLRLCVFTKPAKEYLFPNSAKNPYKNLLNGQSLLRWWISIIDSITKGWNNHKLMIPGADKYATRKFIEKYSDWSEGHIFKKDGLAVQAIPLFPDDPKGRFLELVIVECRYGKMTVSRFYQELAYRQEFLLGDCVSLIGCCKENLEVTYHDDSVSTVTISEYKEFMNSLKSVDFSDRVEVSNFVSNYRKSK
DAGLB inh: DAGLB lipase inhibitors, primary screen, biochemical, fluorescence, HTS. Diacylglycerol lipase-beta (Homo sapiens), Q8NCG7. inhibition, % at 5.17 µM. AID 504411, 2011. HEK293T DAGLB membrane lysate, EnzChek fluorogenic substrate. hit rate 0.059% among 340,000; in the data active means inhibition above about 34%;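 further: 0% = enzyme with vehicle and 100% = wells lacking enzyme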
HDAC3 inh: HDAC3 deacetylase inhibitors, primary screen, biochemical, fluorescence, cell-free homogeneous | Histone deacetylase 3 (Homo sapiens), O15379 | recombinant HDAC3, fluorogenic peptide/trypsin coupled | inhibition, % at 8.3 µM | hit rate 0.15% among 320,000 | AID 2718, 2010; in the data active means inhibition above about 26%, passing the limit was not always enough
* marks the source's active call; other numbers are inactive results. In the library only some 0.96% were active in any assay of this set; here they are far more common.

What do the screens show for `CN1CCN(C(=O)CCCN2C(=O)/C(=C/c3ccc(Cl)cc3)SC2=S)CC1`?
MIN6 prolif: -2; V-ATPase pHluor: 2; Rtt109 HAT inh: 4; DAGLB inh: 0; HDAC3 inh: 3

What do the screens show for `C[C@H]1CN([C@@H](C)CO)C(=O)c2cccc(NC(=O)Nc3ccc(C(F)(F)F)cc3)c2O[C@@H]1CN(C)S(=O)(=O)c1ccc(Cl)cc1`?
MIN6 prolif: -6; V-ATPase pHluor: -1; Rtt109 HAT inh: 4; DAGLB inh: 3; HDAC3 inh: 34*

What do the screens show for `COc1ccc(C(=O)n2nc(-c3ccc(OC)cc3)nc2N)cc1`?
MIN6 prolif: 0; V-ATPase pHluor: -1; Rtt109 HAT inh: -5; DAGLB inh: -9; HDAC3 inh: 59*

How did Cc1ncoc1C(=O)N1CCc2c([nH]c3ccccc23)C1C1CCCCC1 (stereo not given) do in these assays?
MIN6 prolif: -3; V-ATPase pHluor: 3; Rtt109 HAT inh: 2; DAGLB inh: -2; HDAC3 inh: 1

Results for CCSc1ccccc1C(=O)Nc1ccc([N+](=O)[O-])cc1OC ?
MIN6 prolif: -2; V-ATPase pHluor: 1; Rtt109 HAT inh: 55*; DAGLB inh: -5; HDAC3 inh: 2

What do the screens show for `Clc1ccc(Nc2ncnc3c2cnn3-c2ccccc2)cc1`?
MIN6 prolif: -6; V-ATPase pHluor: -1; Rtt109 HAT inh: -24; DAGLB inh: -11; HDAC3 inh: 11

What do the screens show for `Cc1ccc(C(=O)Nc2ccccc2Oc2ccccc2)cc1[N+](=O)[O-]`?
MIN6 prolif: -5; V-ATPase pHluor: -2; Rtt109 HAT inh: -5; DAGLB inh: -17; HDAC3 inh: 1

Results for CC1(C)CC(=O)C2=C(C1)NC(=S)C(C#N)C21CCCCC1 (stereo not given) ?
MIN6 prolif: -2; V-ATPase pHluor: 3; Rtt109 HAT inh: 14; DAGLB inh: 1; HDAC3 inh: 39*

How did Cc1cc(C(N)=O)c2ccccc2n1 do in these assays?
MIN6 prolif: -2; V-ATPase pHluor: 0; DAGLB inh: 0; HDAC3 inh: 2

What do the screens show for `COc1cccc(/C=C2/Sc3ccc(C(=O)NCCN4CCCC4)cc3NC2=O)c1`?
MIN6 prolif: -4; V-ATPase pHluor: -3; Rtt109 HAT inh: 55*; DAGLB inh: 3; HDAC3 inh: 9

How did COc1cc(N=c2ssnc2Cl)cc(OC)c1OC do in these assays?
MIN6 prolif: -4; V-ATPase pHluor: 0; Rtt109 HAT inh: 12; DAGLB inh: -2; HDAC3 inh: 36*

How did CCCCCCn1c(SCCOC)nc2c1c(=O)[nH]c(=O)n2C do in these assays?
MIN6 prolif: 8; V-ATPase pHluor: 1; Rtt109 HAT inh: -7; DAGLB inh: 0; HDAC3 inh: -3

Results for COc1ccc(OC)c2sc(N(CCCN(C)C)C(=O)CCS(=O)(=O)c3ccccc3)nc12 ?
MIN6 prolif: -7; V-ATPase pHluor: 1; Rtt109 HAT inh: 83*; DAGLB inh: -1; HDAC3 inh: 0

What do the screens show for `Cc1ccc(C(=O)NCC(=O)NCC(c2ccco2)N2CCCCC2)cc1C` (stereo not given)?
MIN6 prolif: 3; V-ATPase pHluor: 0; Rtt109 HAT inh: 56*; DAGLB inh: 1

What do the screens show for `COc1ccc(S(=O)(=O)n2nc(OC(=O)c3ccccc3)cc2N)cc1`?
MIN6 prolif: 0; V-ATPase pHluor: -1; Rtt109 HAT inh: -2; DAGLB inh: 2; HDAC3 inh: 54*

Results for O=C(c1ccco1)N1CCN(c2ncnc3scc(-c4ccccc4)c23)CC1 ?
MIN6 prolif: -2; V-ATPase pHluor: 3; Rtt109 HAT inh: 5; DAGLB inh: 2; HDAC3 inh: 12

How did O=S(=O)(Nc1ncccn1)c1ccc(-n2cnnn2)cc1 do in these assays?
MIN6 prolif: 3; V-ATPase pHluor: 9.5*; Rtt109 HAT inh: -1; DAGLB inh: 3; HDAC3 inh: 9

What do the screens show for `O=C(CC1SC(=O)N(c2ccccc2)C1=O)Nc1ccc(Br)cc1` (stereo not given)?
MIN6 prolif: -3; V-ATPase pHluor: -3; HDAC3 inh: 50*

How did COc1ccc(N2C(=O)CSC2c2ccc(F)c(F)c2)cc1 (stereo not given) do in these assays?
MIN6 prolif: 4; V-ATPase pHluor: 4; Rtt109 HAT inh: -5; DAGLB inh: -2; HDAC3 inh: -3

What do the screens show for `O=C(CC1SC(=O)N(c2ccccc2)C1=O)Nc1ccc(Cl)cc1` (stereo not given)?
MIN6 prolif: -2; V-ATPase pHluor: -2; Rtt109 HAT inh: 11; DAGLB inh: 13; HDAC3 inh: 45*

Results for CCCCOc1ccc(C2OC34CCCCC3C(C#N)(C#N)C2(C#N)C(=N)O4)cc1 (stereo not given) ?
MIN6 prolif: 9.8*; V-ATPase pHluor: -8; Rtt109 HAT inh: -399; DAGLB inh: -2; HDAC3 inh: -10

Results for COc1ccc(NC(=O)c2ccccc2-c2ccccc2)cc1 ?
MIN6 prolif: 1; V-ATPase pHluor: 0; Rtt109 HAT inh: 7; DAGLB inh: -1; HDAC3 inh: -1

What do the screens show for `Cc1nn(C)cc1[C@@H]1C[C@H]2CN(Cc3cccc(Cl)c3)C(=O)[C@]23CCCN13`?
MIN6 prolif: -2; V-ATPase pHluor: 0; Rtt109 HAT inh: 53*; DAGLB inh: -1; HDAC3 inh: -2

Results for CC1CN(C(=O)c2ccc(Oc3ccccc3)cc2)CC(C)O1 (stereo not given) ?
MIN6 prolif: -3; V-ATPase pHluor: 0; Rtt109 HAT inh: -23; DAGLB inh: -7; HDAC3 inh: -5

How did Cc1onc(-c2ccccc2Cl)c1C(O)c1ccc(F)cc1 (stereo not given) do in these assays?
MIN6 prolif: -1; V-ATPase pHluor: 0; Rtt109 HAT inh: -2; DAGLB inh: -4; HDAC3 inh: 1

Results for CC(C)(C)c1ccc(NC(=O)CSc2n[nH]c(=O)n2C2CC2)cc1 ?
MIN6 prolif: -4; V-ATPase pHluor: 2; Rtt109 HAT inh: -9; DAGLB inh: -2; HDAC3 inh: inconclusive

What do the screens show for `Cc1nnc(Sc2cc(NCCCO)c([N+](=O)[O-])c3nonc23)s1`?
V-ATPase pHluor: -6; Rtt109 HAT inh: active; DAGLB inh: 2

Results for O=C(CSc1nnc2ccc(-c3ccc(F)cc3)nn12)N1CCCC1 ?
MIN6 prolif: -5; V-ATPase pHluor: 20*; Rtt109 HAT inh: -8; DAGLB inh: -3; HDAC3 inh: -9

Results for CCOc1cc(/C=C2\C(=N)N3N=C(S(=O)(=O)CC)SC3=NC2=O)ccc1OC(=O)c1ccco1 ?
MIN6 prolif: -4; V-ATPase pHluor: -2; Rtt109 HAT inh: 18; DAGLB inh: 8; HDAC3 inh: 9

Results for CCCCN1C(=O)C(C(=O)OCc2ccccc2)CC2=C1CCCC2=O (stereo not given) ?
V-ATPase pHluor: -2; Rtt109 HAT inh: -2; DAGLB inh: -6

Compound activity: PubChem BioAssay, several laboratories
